# Measured values as given in PubChem BioAssay (NCI).
# Compounds without any hit were thinned out: in the full panel of roughly 83,000, 20% have a hit.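 Note: values are percent growth. 100 is the growth of untreated cells, values between 100 and 0 indicate rising inhibition; between -100 and 0 indicates cell death.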 Unmarked numbers belong to inactive results. Activity calls are given as the source filed them. Rule for the calls: active = growth percent below 10; inactive = the rest.
# Test system: HL-60(TB) leukemia
# Assay: NCI-60 one-dose screen, 48 h (100 = growth as untreated, 0 = no growth, -100 = all killed)
# Conditions: 10 µM unless noted
row,Compound,growth
1,COc1ccc(-c2cnc(-c3ccc(Cl)cc3)[nH]2)cc1OC,91.2%
2,CCOC(=O)c1c(C)nc2c(c1N)/C(=C/c1ccc[nH]1)C(=O)N2Cc1ccc(C(F)(F)F)cc1,96.7%
3,O=C(/C=C/c1ccc(Br)cc1)c1ccc(-n2cc(CN3CCN(c4cc5c(cc4F)c(=O)c(C(=O)O)cn5C4CC4)CC3)nn2)cc1,94.3%
4,COc1cc(-c2nn(-c3cccc(NC(=O)CCN4CCN(c5ccccc5)CC4)c3)cc2-c2ccncc2)ccc1Cl,13%
5,COc1ccc(-c2cc(/C=C3\C(=O)Nc4ccc(Cl)cc43)[nH]n2)cc1,22.6%
6,O=C(CCN1CCCC1)Nc1ccc2c(NCCCCc3ccccc3)c3ccccc3nc2c1,-62.3% (active)
7,COC(=O)/C(CCC=C(C)C)=C1\[C@@H](OC(C)=O)C[C@@]2(C)[C@H]1CC(=O)[C@H]1[C@@]3(C)CCC(N4CCCC4)[C@@H](C)[C@@H]3CC[C@@]12C (stereo not given in full),-51.4% (active)
8,c1ccc(Oc2c3ccccc3nc3ccccc23)cc1,-16.4% (active)
9,O=S(=O)(O)CCI,99.5%
10,CCOC(=O)C1=C(CCl)NC(=O)NC1c1ccc2c(c1)OCO2 (stereo not given),56.9%
11,O=C(O)c1cn(C2CC2)c2cc(N3CCN(Cc4cc(Cl)ccc4O)CC3)c(F)cc2c1=O,46.4%
12,Cc1ccc2cnc(N)c(C#Cc3cncc(C(=O)Nc4ccc(CN5CCN(C)CC5)c(C(F)(F)F)c4)c3)c2c1,-59.7% (active)
13,Cc1ccc(NC(=O)CCl)cc1Cl,106%
14,Nc1ccc(C(=O)c2ccc(N)c(Br)c2)cc1Br,-16.5% (active)
15,COc1ccc(C(=O)n2nc(-c3ccccc3)nc2N)cc1OC,80%
16,Nc1nc(N)c2c(n1)NC(c1ccc(F)cc1)C1CCc3ccccc3C1=N2 (stereo not given),16.5%
17,CN(C)C(=O)OCc1ccc2c(Cl)cc(Cl)c(O)c2n1,18.8%
18,CNC(=O)c1ccccc1CC1(O)c2ccccc2Oc2ccccc21,17.8%
19,C=C(C)[C@@H]1CC[C@]2(C=O)CC[C@]3(C)[C@H](CC[C@@H]4[C@@]5(C)C/C(=C/c6cccnc6)C(=O)C(C)(C)[C@@H]5CC[C@]43C)[C@@H]12,25.9%
20,O=C(NC(Cc1nnc2n(Cc3ccccc3)c(=O)c3c4c(sc3n12)CCCC4)c1ccc(Cl)cc1)c1ccccc1 (stereo not given),78.5%

row,Compound,growth
1,O=C(OCc1ccc2c(Cl)cc(Cl)c(O)c2n1)N1CCNCC1,64.5%
2,COc1cc(OC)c(/C=C/c2ccc3ccccc3[n+]2C)c(OC)c1,-29.5% (active)
3,O=[N+]([O-])c1cccc(N=NNc2cccc([N+](=O)[O-])c2)c1,79.9%
4,O=C(NOC[C@H](O)CO)c1ccc(F)c(F)c1Nc1ccc(I)cc1F,6.7% (active)
5,COc1ccc2c(c1)nc(N)c1c3ccccc3cn21,67.1%
6,CCOC(=O)c1cnc2ccc(Cl)cc2c1NCCCN(C)C,-18.6% (active)
7,COC(CCP(=O)(c1ccccc1)c1ccccc1)(C(=O)c1ccccc1)c1ccccc1 (stereo not given),7.75% (active)
8,COc1ccc(-c2c[nH]c(C(=O)O)c2-c2cc(OC)c3c(c2OC)OCO3)cc1,105%
9,COc1ccc(S(=O)(=O)n2c3ccccc3n3ncc(-c4nnc(C)o4)c23)cc1,12.2%
10,CCN(CC)CCC(CNc1c2ccc([N+](=O)[O-])cc2nc2cc(OC)c(OC)cc12)c1ccccc1 (stereo not given),-15.9% (active)
11,c1ccc(-c2nc(N3CCOCC3)c3c4c(sc3n2)CCCCC4)nc1,79.2%
12,Nc1ncnc2c1N=C(c1ccc(Cl)cc1)CC(c1cccc(Nc3ccnc4cc(Cl)ccc34)c1)N2 (stereo not given),55.3%
13,COc1ccc(Nc2nc(N)nc3c(=O)[nH]ccc23)cc1,96.1%
14,CC(=O)n1nc(C(=O)OC(C)(C)c2ccccc2)c2ccccc21,97.5%
15,COc1ccc2c(c1)sc1nc(-c3ccccc3)c(-c3cccnc3)n12,105%
16,CCC1(C(C)C)NC(=O)NC1=O (stereo not given),100%
17,[2H]C([2H])([2H])Oc1ccc(F)cc1/C=C/C(=O)/C=C(O)/C=C/c1cc(F)ccc1OC([2H])([2H])[2H],77.3%
18,O=C(NCCCNC(=O)OCc1ccc2cccc(O)c2n1)OCc1ccc2cccc(O)c2n1,45.5%
19,CC(C)(C)n1cc(-c2ccnc(NCCNS(=O)(=O)c3ccc(Cl)cc3)c2)c(-c2cccc(O)c2)n1,39.4%
20,CC(=S)Nc1ccccc1,103%
